Screening data from PubChem.
A selection: hits, their analogues and other compounds. The true share with any hit is near 2.4%.
GCN5L2 inh-1: inhibitors of human GCN5L2 histone acetyltransferase; Potency, µM (highest dose often 58.9 µM), for inactives: at the highest dose activity change, negative = inhibition, actives largely listed as inhibitors; Q92830; actives 0.21% (n = 390,000); GCN5L2 HAT assay, ThioGlo1 CoA-SH fluorescence; also: potency is read from the fitted curve at half-maximal effect; % is scaled to controls: 0 for no effect and ±100 for the full control effect
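ThioGlo1-coupled HAT assay: 20nM GCN5L2, 70uM acetyl-CoA, 75uM H3(1-25) peptide, pH 7.5. Fluorescence read at 340/540nm at start and after 20 min at room temperature.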
POLI inh: blocks human DNA polymerase iota activity. Q9UNA4. Pol iota fluorescent replication assay, 10 min. Potency, µM (doses to about 115 µM), inactives show top-dose activity, negative = inhibition, usual class: inhibitors. actives 1% (n = 390,000). AID 588590; also: potency is read from the fitted curve at half-maximal effect
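Fluorescent replication assay read twice, at 0 min and 10 min after adding 50 nM (final) substrate. Enzyme (10 nM) and compounds were first incubated 15 min at room temperature; enzyme-free buffer wells were negative controls.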
Pol kappa inh: blocks human DNA polymerase kappa activity; Q9UBT6; purified Pol kappa, fluorescent DNA synthesis assay, 10 min; Potency, µM (doses to about 107 µM), inactives show top-dose activity, negative = inhibition, actives largely listed as inhibitors; actives 0.53% (n = 400,000); also: potency is read from the fitted curve at half-maximal effect; % is scaled to controls: 0 for no effect and ±100 for the full control effect
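Fluorescent qHTS in 1536-well format: enzyme (10 nM) and compound sat 15 min at room temperature before 50 nM substrate (final) was added. Signal taken at 0 and 10 min; no-enzyme buffer wells were negative controls.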
Pol eta inh-1: DNA polymerase eta (human) inhibition; AID 588591; recombinant Pol eta, fluorescent DNA replication assay; actives 1.2% (n = 390,000); Potency, µM (titrated, usually from 114 µM), inactives show at the top dose activity change, negative = inhibition, actives largely listed as inhibitors; Q9Y253; also: potency is read from the fitted curve at half-maximal effect; % is scaled to controls: 0 for no effect and ±100 for the full control effect
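Pol eta at 10 nM preincubated with compounds 15 min at room temperature; reaction started with fluorescent substrate (50 nM final) and read kinetically at 0 and 10 min.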
Pol beta inh: blocks human DNA polymerase beta activity. P06746. Pol beta primer extension/strand displacement, fluorescence kinetic. Potency, µM (series often up to 114 µM), inactives show at the top dose activity change, negative = inhibition, most hits filed as inhibitors. actives 1.3% (n = 340,000). AID 485314; also: potency is read from the fitted curve at half-maximal effect; % is scaled to controls: 0 for no effect and ±100 for the full control effect
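Preincubation: enzyme (10 nM) with compound, 15 min, RT. Reaction: substrate added to 50 nM final. Reads: 0 and 10 min. Analysis: normalized, Hill fit.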
GLS inh: glutaminase GLS (human) inhibition | O94925 | GLS enzymatic activity, qHTS titration | Potency, µM (series often up to 45.5 µM), without a hit: top-dose activity change, negative = inhibition, usual class: inhibitors | actives 0.21% (n = 410,000); also: potency is read from the fitted curve at half-maximal effect; % is scaled to controls: 0 for no effect and ±100 for the full control effect
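Two-point fluorescence kinetic (t0, 30 min RT) for hKGA; glutamate detected via glutamate oxidase–HRP–Amplex Red. Substrate: 1 mM L-glutamine solution; buffer 45 mM KH2PO4, pH 8.2.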
GCN5L2 inh-2: confirmation of human GCN5L2 histone acetyltransferase inhibitors; Potency, µM, actives largely listed as inhibitors; GCN5L2 HAT, ThioGlo1 CoA fluorescence, 20 min; shares compounds with GCN5L2 inh-1; AID 588347; actives 70% (n = 140)
BAZ2B confirm: inhibits human BAZ2B bromodomain, hit validation; shares compounds with Pol kappa inh; AlphaScreen BAZ2B / biotin-H3K14Ac peptide displacement; Potency, µM, actives largely listed as inhibitors; actives 100% (n = 25); calls by dose curve
BAZ2B bead ctr: interferes with AlphaScreen signal in BAZ2B counterscreen | AID 588859 | 25 tested, under 10 active | Potency, µM (series often up to 57.1 µM), inactives show top-dose activity change, negative = inhibition, hits mostly inhibitors | AlphaScreen biotin-His6 peptide bead counterscreen, signal decrease | shares compounds with Pol kappa inh;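 active = clear concentration-dependent signal drop in the bead assay lacking the target, so a primary-screen artifact; inconclusive = weak, partial or single-dose response; inactive = no response, so a real primary hit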
TbPGK inh: TbPGK inhibition, hit validation; shares compounds with Pol kappa inh; TbPGK coupled GAPDH assay, Kinase-Glo luminescence; Potency, µM (doses to about 57.5 µM), inactives show at the top dose activity change, negative = inhibition, usual class: inhibitors; actives 79% (n = 500); AID 686980; also: potency is read from the fitted curve at half-maximal effect; % is scaled to controls: 0 for no effect and ±100 for the full control effect; nearly all actives have a fitted effect of over 65% in size
POLI cherry-pick: Confirm cherry-picked inhibitors of human polymerase iota; shares compounds with Pol kappa inh; Pol iota primer extension, TAMRA/BHQ fluorescence; Potency, µM, most hits filed as inhibitors; actives 77% (n = 1,500); AID 720496; also: potency is read from the fitted curve at half-maximal effect
Pol eta inh-2: Pol eta (human) inhibition, cherry-pick confirmation. shares compounds with Pol eta inh-1. Pol eta primer extension, TAMRA/BHQ fluorescence, 10 min. Potency, µM, hits mostly inhibitors. actives 64% (n = 2,600). AID 720502; also: potency is read from the fitted curve at half-maximal effect
Starred values were filed as active, the others as inactive; ? = inconclusive; . = no result shown; [ ] = another dose, or the depositor's remark. Unless noted, calls follow the shape of the dose curve; as a rule, active = well fitted curve in the direction sought with a large enough effect; inconclusive = small, poorly fitted or top-dose-only effect, or another doubt; inactive = no such curve, though single readings can be large; an effect the other way counts as inactive or inconclusive.

SMILES	GCN5L2 inh-1	POLI inh	Pol kappa inh	Pol eta inh-1	Pol beta inh	GLS inh	others
O=c1[nH]c(=O)n(-c2ccccc2)c(O)c1/C=C/C=Nc1ccccc1	13%	?	-8%	?	?	11%
O=C(O)c1cccc2c1NC(C(=O)O)C1CC(Sc3ccccc3[N+](=O)[O-])C(Cl)C21 (stereo not drawn)	?	4µM*	8.9µM*	3.2µM*	2.8µM*	7.1µM*	TbPGK inh=13µM*
COc1ccc(/C=C2/C(=O)N(Cc3ccco3)C(=O)N(C(C)C)C2=O)cc1	?	7.9µM*	20µM*	4.5µM*	20µM*	?	TbPGK inh=?;POLI cherry-pick=21*;Pol eta inh-2=11*
COc1ccc(OC)c(C[C@H](C)N)c1	.	.	.	.	.	-5%[99.4 µM]
COc1nn(CSP(=S)(OC)OC)c(=O)s1	.	.	.	.	.	22%[99.4 µM]
COc1ccc2c(c1O)-c1cc(O)cc3c1[C@@H](C2)N(C)CC3	-17%	.	-3%[19.4 µM]	.	.	.
CC(C)Oc1ccc(CNC(=O)Oc2ccccc2)cc1	?	-13%	-20%	-1%	-13%	9%
O=C1NC(=O)N(Cc2ccc(F)cc2)C(=O)/C1=C\c1ccc(N2CCCC2)cc1	-29%	14µM*	?	32µM*	35µM*	1%	POLI cherry-pick=67*;Pol eta inh-2=60*
Cc1cc(C(C#N)c2ccc(Cl)cc2)c(Cl)cc1NC(=O)c1cc(I)cc(I)c1O (stereo not drawn)	10µM*	?	?	50µM*	.	17%	GCN5L2 inh-2=?
CCN(CC)c1ccc(/C=C2\C(=O)NC(=O)N(CC3CCCO3)C2=O)cc1 (stereo not drawn)	-5%	-3%	-10%	2%	22%	20%
O=C1NC(=O)N(Cc2ccc(F)cc2)C(=O)/C1=C\c1ccc([N+](=O)[O-])s1	?	14µM*	32µM*	28µM*	?	10%	POLI cherry-pick=42*;Pol eta inh-2=17*
CCCNC(=O)c1ccc2c(=O)n3c(-c4ccc(C)cc4)csc3nc2c1	12%	?	-14%	4%	-5%	6%	BAZ2B confirm=4.5*;BAZ2B bead ctr=13µM*
CCC1CN2CCc3cc(OC)c(OC)cc3C2CC1CC1NCCc2cc(OC)c(OC)cc21 (stereo not drawn)	-1%	.	-14%[60.1 µM]	.	.	.
CCN(CC(=O)Nc1c(F)cccc1F)C(=O)/C=C/c1ccc2ccccc2n1	?	4.5µM*	8.9µM*	1.1µM*	.	10µM*	GCN5L2 inh-2=23*;BAZ2B confirm=14*;BAZ2B bead ctr=?;POLI cherry-pick=9.5*;Pol eta inh-2=19*
Cc1cc(/C=C2/C(=O)NC(=O)N(Cc3ccco3)C2=O)c(C)n1-c1ccccc1	-17%	2.2µM*	71µM*	35µM*	18µM*	3%	Pol eta inh-2=76*
CCN(CC)C(=O)[C@@H]1C=C2c3cccc4[nH]cc(c34)C[C@H]2N(C)C1	.	.	.	.	.	42%
